This is an account of results in PubChem BioAssay AID1001 (Sanford-Burnham Center for Chemical Genomics, 2008).

The whole screen tested about 200,000 compounds, of which about 50 (0.03%) were called active. For the sample, actives were picked, then their nearest neighbours and some compounds at random. Results with a measured potency or affinity are listed apart. Values without a mark were called inactive. How the calls were made is not given here.

In this assay the target is Alkaline phosphatase, tissue-nonspecific isozyme (Homo sapiens) (UniProt P05186). As to the kind of experiment: stimulation of alkaline phosphatase TNAP activity – biochemical, luminescent, no phosphate acceptor, uHTS, primary screen (AID 1001). Particulars: purified TNAP, luminescent activation assay, at 20 µM, hits give high values.
Alkaline phosphatase, tissue-nonspecific isozyme (Homo sapiens), sequence (P05186 whole entry, looked up): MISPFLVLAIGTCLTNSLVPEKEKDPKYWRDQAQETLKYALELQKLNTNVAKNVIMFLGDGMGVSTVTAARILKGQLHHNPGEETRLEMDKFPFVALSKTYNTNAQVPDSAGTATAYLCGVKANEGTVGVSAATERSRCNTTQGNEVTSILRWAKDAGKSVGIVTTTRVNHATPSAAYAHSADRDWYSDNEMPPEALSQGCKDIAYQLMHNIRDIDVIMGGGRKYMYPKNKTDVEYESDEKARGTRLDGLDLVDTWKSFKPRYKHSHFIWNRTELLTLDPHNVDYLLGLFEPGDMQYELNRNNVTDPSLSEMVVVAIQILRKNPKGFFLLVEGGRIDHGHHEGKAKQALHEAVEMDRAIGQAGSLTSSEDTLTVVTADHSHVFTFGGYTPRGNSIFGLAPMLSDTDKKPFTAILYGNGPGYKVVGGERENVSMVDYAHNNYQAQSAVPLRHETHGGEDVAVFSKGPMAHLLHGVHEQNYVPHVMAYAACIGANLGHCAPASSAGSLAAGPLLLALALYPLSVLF
For the compound `CCN(CC)c1ccc(C=Nc2ccc(N(C)C)cc2)c(O)c1`, the activation fold is 2.3.
For `COCCCNC(=O)CCC(=O)NNc1nc2ccccc2c2nc(-c3ccccc3)nn12` the value was 2.3; for `CCC(=O)Nc1ccc(/C(C)=N\NC(=O)c2ccc(C)s2)cc1`, 1.
Take `CC(C)CNC(=O)C(=O)NNC(=O)c1ccco1`: the activation fold is 1.1.
As to `CCOC(=O)CNC(=O)C(CO)NC(=O)OCc1ccccc1` (stereo not drawn), the activation fold is 1.1.
To `O=S1(=O)NC2CCCCCN2c2ccc(F)cc21` (stereo not drawn) belongs 1.1; to `Cc1nc(Nc2nc(CSc3nc4ccccc4[nH]3)cc(=O)[nH]2)nc2ccccc12`, 2.5.
As to `CC(C)=CCSc1nnc([C@@H](NC(=O)OC(C)(C)C)C(C)C)o1`, the activation fold was 1.1.
Regarding `Cc1nn(CC(=O)NC2C(=O)N3C(C(=O)O)=C(CSc4nnnn4C)CSC23)cc1Br` (stereo not drawn), the activation fold is 1.2.
As for `COc1ccc2[nH]c(=O)c(CN(CCN3CCCC3)C(=O)Nc3ccccc3Cl)cc2c1`, the activation fold is 1.1.
Consider `Cc1cc(C)cc(CC(Cc2nc3ccccc3[nH]2)c2nc3ccccc3[nH]2)c1` (stereo not drawn), for which the activation fold is 1.6.
Regarding `O=C1N(CCCN2C(=O)C3(OCCO3)c3ccccc32)c2ccccc2C12OCCO2`, the activation fold is 1.
Turning to `CC(C)N1CCC2(CC1)C(C#N)=C(N)NC(S)=C2C#N`, the activation fold was 5.8 (active).
Take `CC(C)c1[nH]nc2c1C1(CCN(Cc3ccccc3)CC1)C(C#N)=C(N)O2`: the activation fold was 0.9.
As to `Cn1cc(Cl)c(C(=O)NC2CCCC2)n1`, the activation fold is 1.1.
With `CC1CCN(Cc2nc(Cl)c3c4c(sc3n2)CCC4)CC1`, the activation fold is 1.
For `O=C(NC1CCCCC1)C1CCN(C(=O)c2ccc(-c3ccccc3)cc2)CC1`, the activation fold was 1.1.
As for `COC(=O)c1sccc1NC(=O)Cn1nnc(-c2ccc(C)cc2)n1`, the activation fold was 1.
Regarding `Cn1c(NCCCO)nc2c(c1=O)C1(CCCCC1)Cc1ccccc1-2`, the activation fold is 1.
As for `C/C(=N\NC(=O)c1nn(C)cc1Cl)c1ccncc1`, the activation fold is 1.2.
Turning to `Cc1nn(C)cc1/C=C/C(=O)c1ccccc1`, the activation fold is 1.1.
Take `CN(CCO)C(=O)CCC(=O)Nc1ccc(S(N)(=O)=O)cc1`: the activation fold is 1.1.
For `Cc1sc(NC(=O)CSc2nnc(COc3ccc(Cl)cc3)n2C)c(C#N)c1C` the value was 1.1; for `CC(=O)Nc1ccc(S(=O)(=O)NCc2ccccn2)cc1`, 1.1; for `O=C(NNC(=O)C(c1ccccc1)c1ccccc1)c1ccccn1`, 1.5.
For the compound `Cc1cc(C)c(-c2csc(NC(=O)C3=NN(c4ccccc4)C(=O)CC3)n2)c(C)c1`, the activation fold was 0.9.
For `Cc1ccc(CNC(=O)C2(NC(=O)Nc3ccc(C)cc3)CCCCC2)cc1`, the activation fold was 1.2.
Take `CC1CCCN(c2nc3ccccc3nc2C(C#N)C(=O)OC2CCCCC2)C1` (stereo not drawn): the activation fold is 1.
